Test [1] is described as follows: qHTS for differential inhibitors of proliferation of Plasmodium falciparum line GB4 (AID 1816).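 Further: parasite growth measured after 72 h incubation.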 Further: potency means the concentration at half of the fitted maximal effect. Conditions: Potency: Plasmodium falciparum GB4 proliferation inhibition.
A short description of test [2]: qHTS for differential inhibitors of proliferation of Plasmodium falciparum line 3D7 (AID 1876). Further: potency means the concentration at half of the fitted maximal effect.
The nature of test [3]: qHTS for differential inhibitors of proliferation of Plasmodium falciparum line D10 (AID 1877).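 Further: parasites grown with compound for 72 h before DNA staining.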 Further: potency means the concentration at half of the fitted maximal effect.
Test [4] can be described thus: qHTS for differential inhibitors of proliferation of Plasmodium falciparum line Dd2 (AID 1882). Further: nearly all actives have a fitted effect of over 65% in size. Further: potency means the concentration at half of the fitted maximal effect. Conditions: Potency: Plasmodium falciparum Dd2 proliferation inhibition. In outline:
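RBC culture, 0.3% parasitemia / 2.5% Hct final; cpd added by pin tool in DMSO; 72 h, 37 C, 5% CO2; lysis buffer + SYBR Green I, o/n RT dark; FI 485/535; norm. to artemisinin 0.29 uM and DMSO.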

Test [5] is described as follows: qHTS for differential inhibitors of proliferation of Plasmodium falciparum line W2 (AID 1883).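 Further: parasites grown with compound for 72 h before lysis and staining.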 Further: potency means the concentration at half of the fitted maximal effect. The note with it: Potency: Plasmodium falciparum W2 proliferation inhibition.
Test [6] is described as follows: qHTS for differential inhibitors of proliferation of Plasmodium falciparum line HB3 (AID 1886).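 Further: parasites grown with compound for 72 h before SYBR Green readout.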 Further: potency means the concentration at half of the fitted maximal effect. Conditions: Potency: Plasmodium falciparum HB3 proliferation inhibition.
The target of test [7] is ATP-dependent DNA helicase Q1 (Homo sapiens) (UniProt P46063). Put plainly: qHTS Validation Assay for Inhibitors of RecQ-Like Dna Helicase 1 (RECQ1) (AID 2353). A digest of the protocol:
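RECQ1T1 50 nM; forked duplex (20 bp + 30-nt ss tails) 200 nM, ATP 2 mM final; pH 8.0, 2 mM MgCl2, 2.5 ug/ml poly(dI-dC); 15 min compound preincubation; discontinuous kinetic read over 2 h at RT.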

Test [8] can be described thus: qHTS Assay for Modulators of Human Peripheral Myelin Protein 22 (PMP22) Expression/Activity (AID 1967; active means well fitted curve in the direction sought with a large enough effect in the signal ratio; the % refers to the signal ratio). A digest of the protocol:
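Mouse MSC80 Schwann line, Pmp22 promoter–CBG68 reporter, EF-alpha–CBR internal control. 24h compound exposure, 37 °C/5% CO2, DMEM + 10% FBS. Readout: corrected green/red luminescence ratio, normalized to untreated cells; concentration-response curves fitted and classified.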

The target in test [9] is Ferritin light chain (Equus caballus) (UniProt P02791). Put plainly: qHTS Validation Assay for Identification of Novel General Anesthetics (AID 2323). Further: series mostly up to about 77 µM. In outline:
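10 uM horse-spleen apoferritin + 1-AMA (50% saturated, PBS); cpd pin-transferred, 10 min RT. Ex 380/Em 535 nm endpoint. Activity normalized between free 1-AMA and 1-AMA/apoferritin; 4-parameter Hill fit of concentration-response.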

The target in test [10] is RecQ-like DNA helicase BLM (Homo sapiens) (UniProt P54132). Put plainly: qHTS Validation Assay for Inhibitors of Bloom's syndrome helicase (BLM) (AID 2364). In outline:
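50 nM BLM preincubated 15 min at room temperature with compound in pH 8.0 Tris buffer containing 2.5 ug/ml poly(dI-dC); started with 200 nM TAMRA/BHQ-2 forked duplex and 2 mM ATP (final). Unwinding read as TAMRA fluorescence increase, two reads 2 h apart.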

For 23 compounds, Potency and outcome results are on record in PubChem BioAssay (NCATS).

Records with an inconclusive call do not appear. Calls of active or inactive are those of the source. Unless noted, the call rests on the fitted dose curve; in most records, active means well fitted curve in the direction sought with a large enough effect; inconclusive means small, poorly fitted or top-dose-only effect, or another doubt; inactive means no such curve, though single readings can be large; an effect the other way counts as inactive or inconclusive.

Sequence of ATP-dependent DNA helicase Q1 (Homo sapiens) (P46063 whole entry, looked up): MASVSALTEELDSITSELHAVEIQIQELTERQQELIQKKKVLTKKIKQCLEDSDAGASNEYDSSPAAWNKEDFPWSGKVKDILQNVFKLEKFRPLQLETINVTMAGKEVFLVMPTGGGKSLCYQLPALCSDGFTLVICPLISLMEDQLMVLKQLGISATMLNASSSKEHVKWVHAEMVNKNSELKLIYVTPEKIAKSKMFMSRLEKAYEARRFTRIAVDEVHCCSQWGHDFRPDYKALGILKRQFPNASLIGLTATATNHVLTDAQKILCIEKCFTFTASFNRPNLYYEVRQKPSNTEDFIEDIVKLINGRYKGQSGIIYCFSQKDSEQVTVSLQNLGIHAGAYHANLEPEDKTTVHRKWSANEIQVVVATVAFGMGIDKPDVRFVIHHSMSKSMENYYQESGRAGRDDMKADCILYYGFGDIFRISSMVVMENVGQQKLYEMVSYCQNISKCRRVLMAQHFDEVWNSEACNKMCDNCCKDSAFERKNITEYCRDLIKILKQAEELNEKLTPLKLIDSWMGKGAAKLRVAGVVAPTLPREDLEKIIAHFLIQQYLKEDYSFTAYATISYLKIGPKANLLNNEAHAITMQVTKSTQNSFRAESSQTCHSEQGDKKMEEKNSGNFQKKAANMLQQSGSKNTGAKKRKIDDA
Sequence of Ferritin light chain (Equus caballus) (P02791 2-175 limits assumed): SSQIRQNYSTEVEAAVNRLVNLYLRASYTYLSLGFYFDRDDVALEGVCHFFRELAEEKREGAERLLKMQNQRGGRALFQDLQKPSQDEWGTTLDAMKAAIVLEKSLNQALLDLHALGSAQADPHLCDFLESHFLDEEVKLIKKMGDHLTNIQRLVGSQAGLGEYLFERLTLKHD
Sequence of RecQ-like DNA helicase BLM (Homo sapiens) (P54132 whole entry, looked up): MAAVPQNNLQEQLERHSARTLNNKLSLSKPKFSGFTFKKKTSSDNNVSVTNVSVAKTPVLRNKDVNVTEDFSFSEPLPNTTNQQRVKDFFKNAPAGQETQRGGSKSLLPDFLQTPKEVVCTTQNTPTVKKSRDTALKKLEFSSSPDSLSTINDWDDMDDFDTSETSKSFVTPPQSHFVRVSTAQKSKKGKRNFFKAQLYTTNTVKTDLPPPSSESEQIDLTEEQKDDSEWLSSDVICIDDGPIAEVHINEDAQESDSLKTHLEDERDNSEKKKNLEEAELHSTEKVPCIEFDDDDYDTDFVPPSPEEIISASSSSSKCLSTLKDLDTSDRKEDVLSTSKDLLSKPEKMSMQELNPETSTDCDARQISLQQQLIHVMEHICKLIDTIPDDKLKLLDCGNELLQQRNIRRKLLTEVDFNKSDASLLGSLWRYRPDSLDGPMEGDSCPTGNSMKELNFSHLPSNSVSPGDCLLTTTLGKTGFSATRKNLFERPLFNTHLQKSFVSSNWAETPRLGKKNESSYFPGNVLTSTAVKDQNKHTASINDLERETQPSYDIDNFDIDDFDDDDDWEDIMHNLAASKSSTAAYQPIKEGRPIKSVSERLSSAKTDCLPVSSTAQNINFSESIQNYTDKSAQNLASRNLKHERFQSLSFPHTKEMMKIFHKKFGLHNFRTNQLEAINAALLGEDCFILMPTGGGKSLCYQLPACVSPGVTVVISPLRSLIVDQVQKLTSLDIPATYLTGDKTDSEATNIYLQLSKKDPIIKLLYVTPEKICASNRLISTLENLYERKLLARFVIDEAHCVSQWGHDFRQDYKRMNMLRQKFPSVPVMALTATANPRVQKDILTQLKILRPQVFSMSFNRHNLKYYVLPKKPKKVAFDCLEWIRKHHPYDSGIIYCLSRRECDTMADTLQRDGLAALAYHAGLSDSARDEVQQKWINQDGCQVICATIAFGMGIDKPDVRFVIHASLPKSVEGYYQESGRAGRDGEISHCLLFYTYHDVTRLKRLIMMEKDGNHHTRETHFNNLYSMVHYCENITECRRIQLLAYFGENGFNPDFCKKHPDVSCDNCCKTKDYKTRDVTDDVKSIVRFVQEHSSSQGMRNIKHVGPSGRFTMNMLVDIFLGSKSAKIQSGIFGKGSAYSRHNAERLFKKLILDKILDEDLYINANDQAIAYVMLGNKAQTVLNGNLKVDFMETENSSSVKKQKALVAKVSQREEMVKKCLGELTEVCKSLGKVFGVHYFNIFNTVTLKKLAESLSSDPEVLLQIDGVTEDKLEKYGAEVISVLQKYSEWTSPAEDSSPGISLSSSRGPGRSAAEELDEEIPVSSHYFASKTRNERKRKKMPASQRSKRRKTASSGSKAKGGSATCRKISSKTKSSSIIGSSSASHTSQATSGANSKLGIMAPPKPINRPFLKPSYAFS

Turning to `CC[C@@]1(O)C(=O)OCc2c1cc1n(c2=O)Cc2cc3ccccc3nc2-1`, the Potency in test [1] was 0.794 µM (active); in [2], 0.794 µM (active); in test [3] it was 1.12 µM (active); in test [4], 1 µM (active); in test [5], 0.794 µM (active); in [6] it was 0.794 µM (active). The outcome in test [7] was inactive.
Regarding `NC(CCP(=O)(O)O)C(=O)O` (centres undefined), the Potency entry in test [1], in test [2], in test [3], in test [4], in test [5] and in test [6] was “inactive” throughout. Moreover, in [10], the Potency result is “inactive”. In addition, the compound was classed as inactive in test [8], in test [9] and in test [7].
For the compound `C[C@]12N[C@H](Cc3ccccc31)c1ccccc12`, the figures for the Potency in test [1], in test [4] and in test [5] were 1.78 µM (active), 7.08 µM (active) and 1.58 µM (active), respectively. In addition, the Potency entry in test [2], in test [3], in [6] and in [10] was “inactive” each time. Besides, the compound was classed as inactive in test [9] and in test [7].
Take `CNCCc1c[nH]c2ccc(O)cc12`: the Potency result in test [1], in [2], in test [3], in [4], in test [5] and in [6] was “inactive” throughout. Also, the outcome in test [8], in test [9] and in test [7] was inactive.
With `NC(N)=NOCCC(N)C(=O)O` (centres undefined), the Potency result in test [1], in test [2], in [3], in test [4], in [5] and in test [6] was “inactive” in each case. The result in test [8], in test [9] and in test [7] was inactive.
Take `NCc1cc(=O)[nH]o1`: the Potency result in test [1], in test [2], in test [3], in [4], in [5] and in test [6] was “inactive” in each case. In addition, in test [10], the Potency entry was “inactive”. Also, the call in test [8], in test [9] and in [7] was inactive.
On to `O=C(O)[C@@H]1CCN1`, for which the Potency result in test [1], in [2], in [3], in test [4], in [5] and in test [6] was “inactive” in each case. Further, the result in test [8], in test [9] and in test [7] was inactive.
For the compound `CC(=O)NCCc1c[nH]c2ccccc12`, the Potency result in [1], in test [2], in test [3], in test [4] and in test [6] was “inactive” throughout. For the same compound, the compound was called inactive in [8], in test [9] and in test [7].
Turning to `O=C(O)Cc1cnc[nH]1`, the Potency entry in test [1], in test [2], in test [3], in test [4], in [5] and in test [6] was “inactive” throughout. The compound was called inactive in test [9] and in test [7].
Turning to `O=C1CCCN1CC#CCN1CCCC1`, the Potency entry in test [1], in test [2], in [3], in [4], in test [5] and in test [6] was “inactive” throughout. Moreover, the result in test [8], in test [9] and in test [7] was inactive.
Take `NC(CP(=O)(O)O)C(=O)O` (centres undefined): the Potency entry in [1], in test [2], in test [3], in test [4], in [5] and in [6] was “inactive” each time. The compound was classed as inactive in test [9] and in test [7].
Turning to `CC[C@H](CO)Nc1nc(NCc2ccccc2)c2ncn(C(C)C)c2n1`, the Potency is 6.31 µM (active) in test [1]; 3.16 µM (active) in [2]; 10 µM (active) in [3]; 5.62 µM (active) in test [5]; 5.62 µM (active) in [6].
On to `c1ccc(CCCN2CCN(CCOC(c3ccccc3)c3ccccc3)CC2)cc1`, for which the Potency in test [1] was 7.08 µM (active); in test [2] it was 11.2 µM (active); in test [3], 10 µM (active); in [4], 8.91 µM (active); in test [5] it was 3.16 µM (active); in [6] it was 7.94 µM (active). The result in [7] was inactive.
Consider `CCCN1CCO[C@@H]2c3cc(O)ccc3OC[C@H]21`, for which the Potency result in test [1], in test [2], in test [3], in test [4], in test [5] and in test [6] was “inactive” throughout. The Potency entry in test [10] is “inactive”. Further, the outcome in [8], in [9] and in [7] was inactive.
Consider `NCCc1c[nH]c2ccc(O)cc12`, for which the Potency entry in [1], in test [2], in test [3], in [4], in test [5] and in test [6] was “inactive” in each case. The Potency entry in test [10] is “inactive”. For the same compound, the compound was called inactive in test [8], in test [9] and in test [7].
On to `C[N+]1(C)C2CCC1CC(OC(=O)C(CO)c1ccccc1)C2` (centres undefined), for which the Potency entry in [1], in test [2], in [3], in test [4], in [5] and in [6] was “inactive” each time. The Potency entry in test [10] is “inactive”. The compound was classed as inactive in test [8], in test [9] and in [7].
With `C[C@@H](N)Cc1cnc[nH]1`, the Potency entry in test [1], in test [2], in test [3], in test [4] and in test [6] was “inactive” in each case. The outcome in [8], in test [9] and in test [7] was inactive.
As to `O=C(O)CC[N+](=O)[O-]`, the Potency result in [1], in test [2], in test [3], in test [4], in [5] and in [6] was “inactive” each time. Also, the compound was called inactive in test [8], in [9] and in test [7].
`COc1cc(C(O)CN)ccc1O` (centres undefined): the Potency entry in [1], in [2], in test [3], in test [4], in test [5] and in test [6] was “inactive” in each case. Also, the result in [9] and in test [7] was inactive.
On to `CS(=N)(=O)CC[C@H](N)C(=O)O` (some centres undefined), for which the Potency result in [1], in test [2], in test [3], in [4], in [5] and in test [6] was “inactive” in each case. Moreover, in test [10], the Potency result is “inactive”. In addition, the outcome in [9] and in [7] was inactive.
As to `NC(=O)CN1CC(O)CC1=O` (centres undefined), the Potency entry in test [1], in test [2], in test [3], in test [4] and in test [5] was “inactive” throughout. Moreover, the Potency in test [6] was 2.82 µM (active). Also, the compound was classed as inactive in test [8], in test [9] and in test [7].
On to `C[N+](C)(C)CC(=O)O`, for which the Potency entry in [1], in [2], in test [3], in [4], in test [5] and in [6] was “inactive” throughout. Moreover, the Potency entry in test [10] is “inactive”. Besides, the compound was classed as inactive in test [8], in test [9] and in [7].
As to `NC(=NCCC[C@H](N)C(=O)O)N[N+](=O)[O-]`, the Potency result in test [1], in test [2], in [3], in test [4], in [5] and in [6] was “inactive” throughout. Moreover, the outcome in test [9] and in test [7] was inactive.
